# Source: PubChem BioAssay (National Center for Advancing Translational Sciences (NCATS))
# DT40 TDP1 CPT – growth inhibition of DT40 Tdp1-/-;hTDP1 cells with camptothecin (screen for TDP1 inhibitors); chicken DT40 Tdp1-/-;hTDP1 cells + 20 nM CPT, ATP luminescence, 48 h; Potency, µM (top dose mostly 46.2 µM), for the others: at the highest dose activity change, negative = growth inhibition, hits mostly inhibitors; 420,000 tested, 12% active; further: potency means the concentration at half of the fitted maximal effect; nearly all actives have a fitted effect of over 55% in size
#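 Cell growth measured by CellTiter-Glo luminescence after a minimum 48 h, 37 C compound exposure with 20 nM CPT in Tdp1-knockout DT40 cells stably expressing hTDP1, seeded 400/well; qHTS titration format.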
# IL-1B inflam inh – inhibitors of inflammasome signaling (IL-1 beta secretion); 360,000 tested, 4.7% active; activity change, % at 57.5 µM; THP-1 LPS/ATP IL-1B secretion, AlphaLISA, 16 h; hits give low values; AID 743279; in the data active means activity change below about -50%; inconclusive means mostly about -30% to -49%
#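 Secreted IL-1B measured by AlphaLISA bead assay after 16 h compound exposure of THP-1 cells; compounds (final up to 57.5 uM) added 1 h before LPS (250 ng/mL) and ATP (1.25 mM) stimulation; lower signal means less secretion.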
# HT1080 IDH1KD tx – toxicity to HT-1080 IDH1 knockdown cells (counter line); HT-1080 IDH1 knockdown viability, ATP luminescence, 48 h; Potency, µM (highest dose often 46.1 µM), without a hit: top-dose activity, negative = toxicity, most hits filed as cytotoxic; 360,000 tested, 2% active;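 further: potency means the concentration at half of the fitted maximal effect; 0% = DMSO wells and -100% = cell-free medium wells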
#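 Viability of IDH1-knockdown HT-1080 fibrosarcoma cells was assessed by CellTiter-Glo after 48 h at 37 °C with titrated compound; concentration-effect curves were classified by fit quality and response size.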
# HT1080-NT tox – kills 2HG-producing HT-1080-NT fibrosarcoma cells | HT-1080-NT fibrosarcoma viability, CellTiter-Glo ATP luminescence, 48 h | Potency, µM (series often up to 46.1 µM), inactives show at the top dose activity, negative = less viability, usual class: cytotoxic | 360,000 tested, 1.6% active | AID 686970;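 further: NT is the 2HG producing partner of a matched IDH1 knockdown line; potency means the concentration at half of the fitted maximal effect; 0% = DMSO-treated cells and -100% = media-only wells without cells; nearly all actives have a fitted effect of over 55% in size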
#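 Viability of the 2HG-overproducing fibrosarcoma line after 48 hours of compound exposure at 37 degrees C was determined by luminescence with CellTiter-Glo, and concentration-effect curves were then fitted and categorized.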
# DT40 TDP1 no CPT – qHTS for Inhibitors of human tyrosyl-DNA phosphodiesterase 1 (TDP1): qHTS in cells in absence of CPT | Potency, µM (series often up to 46.2 µM), for inactives: at the highest dose activity change, negative = growth inhibition, actives largely listed as inhibitors | AID 686978, 2013 | 420,000 tested, 15% active | DT40 Tdp1-/- hTDP1 cells, no CPT, ATP luminescence, 48 h; further: potency means the concentration at half of the fitted maximal effect; nearly all actives have a fitted effect of over 55% in size
#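 Cells were dispensed at 400 per well, compounds added by pin tool, plates incubated ≥48 hr at 37 °C, then CellTiter-Glo added for 30 min at room temperature before luminescence reading. Line: DT40 Tdp1-/- complemented with hTDP1; camptothecin omitted.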
# The depositor's hits bear a star; i = inactive; ? = inconclusive; / = no result shown; [ ] = dose if it differs, or a comment. This is a sample that favours compounds with a hit; in the whole collection about 19% have one here. Unless noted, the call rests on the fitted dose curve; in most records, active means well fitted curve in the direction sought with a large enough effect; inconclusive means small, poorly fitted or top-dose-only effect, or another doubt; inactive means no such curve, though single readings can be large; an effect the other way counts as inactive or inconclusive. Unless noted, on the % scale 0 is the no-effect control and ±100 the full control effect.
SMILES,DT40 TDP1 CPT,IL-1B inflam inh,HT1080 IDH1KD tx,HT1080-NT tox,DT40 TDP1 no CPT
CC1=Nc2ccccc2N=C(NC(=O)c2ccccc2)C1c1ccccc1 (stereo unspecified),-26%,?,3%,0%,?
O=C(COc1ccc(Oc2ccccc2)cc1)NC1CCS(=O)(=O)C1 (stereo unspecified),?,30,-13%,?,?
COc1ccccc1/C(C)=N/Oc1cc(N)cc([N+](=O)[O-])c1,-4%,-21,3%,-3%,-16%
Cc1ccc(C(C)C)c(OCC(=O)NC(=S)Nc2ccccc2N2CCOCC2)c1,23µM*,0,?,?,16µM*
CCn1c(/C=C2/C(=O)N(C)c3ccccc32)nc2ccccc2c1=O,?,-16,-20%,-18%,16µM*
O=S(=O)(Nc1ccc2c(c1)nc1n2CCN(Cc2ccccc2)C1)c1ccc(F)cc1,26µM*,0,-1%,-1%,?
O=C(Nc1ccc(C(=O)N2CCC(O)(c3ccc(Cl)c(C(F)(F)F)c3)CC2)cc1)c1ccc(Br)o1,?,-61*,-8%,-17%,18µM*
O=C(c1cccc(F)c1)N1CCC2(CCCN(c3ncccn3)C2)CC1,-9%,/,/,/,?
CCN1CCN(c2cc(C)c3cc(NC(=O)c4ccc(C)c(C)c4)ccc3n2)CC1,?,-7,2%,-2%,18µM*
CCOC(=O)c1ccc(NS(=O)(=O)c2ccc3c(c2)OCCO3)cc1,13µM*,/,/,/,29µM*
Cc1ccc[n+](CC(=O)c2ccc(Br)cc2)c1,-8%,22,-1%,-11%,17%
COC(=O)c1ccccc1NC(=O)C1CCCN(c2nnc(-n3cccc3)s2)C1 (stereo unspecified),16µM*,-15,-12%,4%,21µM*
Cc1nc(Nc2nc3ccccc3o2)nc(C)c1C,-20%,?,-30%,-26%,-69%
CCN(c1ccc(OC)cc1)S(=O)(=O)N1CCCC(C(=O)NCc2cccc(C)c2)C1 (stereo unspecified),?,0,-7%,-3%,?
CCc1cc2c3c(c1)C1(C(=O)N3C(C)(C)C=C2C)C(C#N)=C(N)Oc2[nH]c(=O)[nH]c(=O)c21 (stereo unspecified),3.3µM*,25,16µM*,23µM*,3.3µM*
Nc1nc(NC(=O)c2ccc(F)cc2)ns1,-3%,-73*,-10%,2%,3%
COc1ccc2c(C)cc(SCC(=O)Nc3nsc(-c4ccc(C)cc4)n3)nc2c1,-9%,1,6%,5%,-28%
Cc1c(Cl)cccc1-n1c(SCC(=O)N2CCC(C(=O)O)CC2)nc2ccccc2c1=O,-2%,8,11%,0%,3%
COc1ccc(OCC(O)CNC(=O)c2sccc2Cl)cc1 (stereo unspecified),2%,-14,9%,15%,0%
COc1ccc(-n2c(=O)c(C)nc3cnc(Nc4cccc(OC)c4)nc32)cc1,23µM*,/,/,/,18µM*
CCN1CCN(C(c2cccs2)C(C)NC(=O)c2cccnc2)CC1 (stereo unspecified),-2%,-19,1%,-3%,11%
COc1ccc(NC(=O)c2c(N)no[n+]2[O-])cc1,-5%,-20,0.73µM*,0.73µM*,-26%
CC1Cc2ccccc2C[N+]1(C)CC(=O)c1ccc(I)cc1 (stereo unspecified),10µM*,/,/,/,14µM*
CCC(C)Sc1ccc(-c2nc3ccc(C)cn3c2NCc2ccccc2)cc1 (stereo unspecified),23µM*,?,-10%,-12%,16µM*
C=C(C)CNC(=S)N/N=C/c1ccco1,18µM*,-7,-21%,-29%,5.2µM*
CCN(CC)C(=O)c1cccc(-c2csc(C(O)(c3ccccc3)C(F)(F)F)n2)c1 (stereo unspecified),?,-4,16µM*,23µM*,16µM*
